Here are results for 76 molecules from PubChem BioAssay AID624300 (Southern Research Specialized Biocontainment Screening …, 2012).

Out of some 2,400 compounds screened, about 360 (15%) were called active.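 The calls were made as follows: active = viability falls under 70% at one or more tested concentrations, taken as toxicity; inactive = viability stays over 70% at every dose.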 The list is a sample of the results. A call without a number means that no potency is given here. Potency and affinity values are given separately.

This assay can be described thus: viability loss in HeLa cells – cytotoxicity control for MgcRacGAP inhibitor project, dose response (AID 624300). To be noted: CellTiter-Glo luminescence, 24 h; series mostly up to 100 µM. In general terms: In ATP-based viability assays light output follows the ATP content of the culture.
With `CCc1nnc(NC(=O)CSCc2cc(=O)n3ccsc3n2)s1`, the call was inactive.
Turning to `COc1ccc([C@H]2CN(c3ccc(OC)cc3)C(=O)[C@@H]2CC(=O)Nc2ccccc2)cc1`, the molecule was classed as inactive.
To `COc1cc(/C=N/NC(=O)C2(O)c3ccccc3-c3ccccc32)ccc1O` belongs “inactive”; to `O=C1C=CC(=O)N1c1ccc(Nc2ccccc2)cc1`, “inactive”.
Under `O=C(O)C1CCN(Cc2cnn(-c3ccccc3)c2-n2cccc2)CC1` stands “inactive”; under `COc1cc(/C=N/NC(=O)c2ccc3c(c2)OCO3)ccc1O`, “inactive”.
As to `COc1ccc(CCNCCN2CCOCC2)cc1`, the molecule was classed as inactive.
Under `CN=c1scc(C)n1/N=C/c1ccc(O)cc1O` stands “inactive”.
To `CN=c1scc(-c2ccc(F)cc2)n1/N=C/c1ccc(O)c(O)c1` belongs “inactive”; to `CN=c1scc(-c2ccco2)n1/N=C/c1ccc(O)c(O)c1`, “inactive”; to `Oc1ccc(/C=N/NC(=S)Nc2cccnc2)c(O)c1`, “inactive”.
To `COC(=O)c1[nH]c2ccccc2c1NC(=O)Oc1ccccc1` belongs “inactive”; to `Nc1ccc(N2CCOCC2)c(Cl)c1`, “inactive”.
As for `CC(=Nc1ccc(O)cc1)c1sc2ccccc2c1O`, the call was inactive.
Under `Oc1ccc(N=Cc2cc(Br)c(N3CCOCC3)o2)cc1` stands “inactive”; under `COc1ccccc1Nc1n[nH]c(=S)s1`, “inactive”; under `O=C(Cn1c(C(=O)NCc2ccco2)cc2sccc21)c1ccccc1`, “inactive”.
To `COc1ccc(C=NNC(=O)c2cc(C)oc2C)cc1O` belongs “inactive”.
As to `Cc1nonc1C(=O)N/N=C/c1ccc(O)c(O)c1`, the result was inactive.
To `Cc1c(C(=O)N/N=C/c2ccc(O)cc2)sc(=S)n1C` belongs “inactive”; to `Oc1cc(O)c2c(c1)O[C@H](c1ccc(O)c(O)c1)[C@H](O)C2`, “inactive”.
Take `CCOC(=O)c1c(OCC)[nH]c2c1cc(O)c1ccccc12`: the result was inactive.
To `c1coc(CSSCc2ccco2)c1` belongs “inactive”.
Under `COc1cc(/C=N/n2nnnc2N)ccc1O` stands “inactive”.
To `Cc1cc(C)cc(NC(=O)C(NCCN2CCOCC2)c2ccccc2)c1` (stereo unspecified) belongs “inactive”; to `CN=c1scc(C)n1/N=C/c1cc(Br)c(O)c(OC)c1`, “inactive”.
For `Cc1cc(O)ccc1N/C=C1\CCCC1=O`, the call was inactive.
To `CN(C)/C=C/c1oc2ccc(O)cc2c1[N+](=O)[O-]` belongs “inactive”; to `O=c1oc2cc(O)ccc2c2oc3cc(O)ccc3c12`, “inactive”.
Take `CC(C)COc1ccc(N)cc1OCC(C)C`: the call was inactive.
On to `Nc1cc2c([N+](=O)[O-])cccc2o1`, for which the call was inactive.
Under `COc1cc(Sc2ccc(C)cc2)c(OC)cc1N` stands “inactive”; under `COc1ccc(NCCC(O)c2ccc(Cl)cc2)cc1` (stereo unspecified), “inactive”.
To `COc1ccc(NC2CCCN(C(=O)COc3ccc(C(C)=O)cc3)C2)cc1` (stereo unspecified) belongs “inactive”; to `S=c1[nH]nc(-c2ccncc2)n1/N=C/c1ccccc1`, “inactive”; to `COc1ccc(N2CCN(C(=O)c3ccc(Br)o3)CC2)cc1`, “inactive”.
Under `O=[N+]([O-])c1ccc(C2CC(c3ccccc3)=Nc3ccccc3S2)cc1` (stereo unspecified) stands “inactive”.
With `CCOC1=C/C(=C/c2c(N)n3nc(S(=O)(=O)CC)sc3nc2=O)C=CC1=O`, the call was inactive.
Under `COc1ccc(OC(=O)c2cc(S(=O)(=O)N3CCCC3)ccc2Cl)cc1` stands “inactive”; under `O=C(Cn1c(C(=O)NCC2CCCO2)cc2sccc21)c1ccccc1` (stereo unspecified), “inactive”.
On to `CCOc1cc(/C=N\NC(=O)CC(=O)NCCc2ccccc2)ccc1O`, for which the molecule was classed as inactive.
To `CS(=O)(=O)c1ccc2c(c1)sc1nc(=O)c(/C=C3/C=CC(=O)C(O)=C3)c(N)n12` belongs “inactive”; to `C#CCOc1ccccc1CNC1CCN(Cc2ccccc2)CC1`, “inactive”.
Under `O=C(NCCNCC(O)COc1ccc(O)cc1)N1CCOCC1` (stereo unspecified) stands “inactive”; under `COc1ccc(NCC(O)COc2ccc(C(C)(C)C)cc2)cc1` (stereo unspecified), “inactive”; under `CCCCN(C)C(=O)C1CCN(Cc2ccc(OCc3ccccc3)cc2)CC1`, “inactive”.
Under `O=C(Cc1coc2cc(O)ccc12)NNC(=O)c1ccc(Br)s1` stands “inactive”.
With `CCc1ccc(CNc2ccc(N3CCN(C(C)=O)CC3)cc2)cc1`, the call was inactive.
Under `COc1cc(N=Nc2ccc(C)cc2S(N)(=O)=O)c(C)cc1N` stands “inactive”.
To `COc1cc(/C=N/NC(=O)CCNC(=O)c2ccccc2Cl)ccc1O` belongs “inactive”; to `COc1cc(/C=C/C(=O)OCC(=O)Nc2ccc3c(c2)OCCO3)ccc1O`, “inactive”.
Under `Oc1ccc(-c2csc(NCc3ccco3)n2)cc1` stands “inactive”; under `CN(c1ccc(O)cc1)c1nc(-c2cccnc2)cs1`, “inactive”; under `COc1ccc(N)cc1NC(=O)CN1CCOCC1`, “inactive”.
Take `CC/C(=N\O)c1ccc(O)c(OC)c1`: the molecule was classed as inactive.
To `CC(C(=O)N(C)Cc1ccccc1)N1CCN(C/C=C/c2ccccc2)CC1` (stereo unspecified) belongs “inactive”.
To `COc1ccc(N2CCN(C(=O)CCCn3c(=O)c4cccn4c4cccnc43)CC2)cc1` belongs “inactive”; to `COc1cccc(CN2CCN(Cc3cc(OC)c(OC)c(OC)c3)CC2)c1OC`, “inactive”; to `Oc1ccc(/C=N/Nc2nccnc2Cl)c(O)c1`, “inactive”.
For the molecule `Nc1c(Cl)ncnc1N/N=C/c1ccc(O)cc1`, the molecule was classed as inactive.
To `CCOc1cc(/C=N/Nc2ncnc(Cl)c2N)ccc1O` belongs “inactive”; to `COc1cc(/C(C)=N/NC(=O)C(O)(c2ccccc2)c2ccccc2)ccc1O`, “inactive”.
To `Cc1nc(C/C(=N\N)c2ccc(O)cc2O)cs1` belongs “inactive”; to `O=C1CC(SC(=S)C2CCCC2=O)C(=O)N1` (stereo unspecified), “inactive”.
To `CC(CN1CCN(Cc2ccccc2)CC1)c1ccccc1` (stereo unspecified) belongs “inactive”; to `Cc1ccc(SCCN2CCN(Cc3ccccc3)CC2)cc1`, “inactive”.
`CC(=O)c1c(Nc2ccc3c(c2)OCCO3)oc(C)cc1=O`: the molecule was classed as inactive.
For `CC(=O)N1CCN(c2ccc(N)cc2)CC1`, the call was inactive.
Under `Oc1ccc(/C=N/n2cc(-c3ccccc3)[nH]c2=S)cc1` stands “inactive”.
Under `Nc1ccc(C(=O)N/N=C/c2ccc(N3CCOCC3)s2)cc1` stands “inactive”; under `CN(c1ccccc1)c1ccc(/C=N/N2CCOCC2)cc1`, “inactive”; under `Oc1ccc(-c2csc(Nc3ncccn3)n2)cc1`, “inactive”.
`Oc1ccc(-c2csc(Nc3cccnc3)n2)cc1`: the call was inactive.
Consider `C#CCOCCOCCOCCNc1nc(N2CCN(C(=O)[C@H](CCCCN)n3cc([C@@H](N)C(C)CC)nn3)CC2)nc(N2CCN(C(=O)[C@H](CCCCN)n3cc([C@@H](N)CC(C)C)nn3)CC2)n1` (stereo partly specified), for which the molecule was called inactive.
On to `Cc1ccc(N2CC(C(=O)Nc3ccc(N(C)C)cc3)CC2=O)cc1C` (stereo unspecified), for which the outcome was inactive.
Take `O=C(O)c1ccc(S(=O)(=O)c2ccc3c(c2)C(=O)N(NC(=O)c2cccnc2)C3=O)cc1`: the result was inactive.
